A number with no mark means an inactive call.

A short description of the assay: resazurin metabolic signal in A549 cells – cell-based, resazurin fluorescence, 24 h, PK04 Diversity Set, profiling panel (AID 1171). Further: test concentration not given here. The note with it: A549 viability, higher = more signal, called active from +8 up or from −8 down. In general terms: The colour change of resazurin is a common sign of viable cells or microbes.
On to `CC(CCC(=O)OC[C@H]1O[C@H](C#Cc2ccccc2)C=C[C@@H]1Oc1ccc(C)cc1)=NOC[C@@H](C)[C@H](OCc1ccccc1)C(C)C`, for which the z-score is 0.865.

As to `CC(C)CON=C1C[C@@H](O)[C@@H](O)[C@@H]2[C@@H]3C(=O)N([C@@H](C)c4ccccc4)C(=O)[C@@H]3CC[C@@H]12`, the z-score is 0.0092.

As to `O=C1[C@H]2[C@H]3[C@H](O)[C@H](O)CC(=NO[C@@H]4O[C@H](CO)[C@@H](O)[C@H](O)[C@H]4O)[C@H]3CC[C@H]2C(=O)N1c1ccc(F)cc1F`, the z-score is 1.09.

In the case of `COC(=O)[C@@H]1CC[C@H](C)[C@@H](c2ccc(C)cc2)N1C(=O)c1ccc(C=NOC[C@H]2O[C@H](c3ccccc3)C=C[C@@H]2Oc2ccc(OC)cc2)cc1`, the z-score is 0.307.

Take `COC(=O)CC=C[C@@H](C)[C@@H](C=NOC[C@@H](O)COCc1ccco1)OC`: the z-score is -0.329.

As to `CC(C)(C)N1C(=O)[C@H]2[C@H]3[C@H](O)[C@H](O)CC(=NOC[C@@H](O)COCc4ccco4)[C@@H]3CC[C@H]2C1=O`, the z-score was -0.0978.

For the compound `C#CCCCON=C1C[C@@H](O)[C@@H](O)[C@@H]2[C@@H]3C(=O)N(C[C@@H]4CCCO4)C(=O)[C@@H]3CC[C@H]12`, the z-score was 0.019.

`CCOC(=O)[C@H](CC(C)C)NC(=O)CCC1CC(OC(=O)NCCc2ccc(F)cc2)CC2(CCCC(COC(=O)NCCOC)O2)O1` (stereo not given in full): the z-score is 0.305.

Turning to `CCOC(=O)[C@H](Cc1ccccc1)NC(=O)CCC1CC(OC(=O)NCCc2ccc(F)cc2)CC2(CCCC(COC(=O)NCCC(C)C)O2)O1` (stereo not given in full), the z-score is 1.87.

With `CC(C)=CCCC(C)=CCON=C1C[C@@H](O)[C@@H](O)[C@@H]2[C@@H]3C(=O)N(C4CCCCC4)C(=O)[C@@H]3CC[C@H]12`, the z-score was -0.587.
